The record followed here is PubChem BioAssay (NCI).

The nature of test [1]: NCI Yeast Anticancer Drug Screen. Data for the rad50 strain (AID 155).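 Note: 0% = growth of vehicle-only cultures of the same strain.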 To be noted: S. cerevisiae rad50 strain growth inhibition, active compounds read high. A digest of the protocol:
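Compounds were tested on a yeast strain with an engineered DNA damage repair alteration; the reported value is growth inhibition normalised to vehicle treatment.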

Test [2] can be described thus: NCI Yeast Anticancer Drug Screen. Data for the mec2-1 strain (AID 157). To be noted: S. cerevisiae mec2-1 strain, active compounds read high. The essentials:
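Cells of the genetically defined mec2-1 yeast strain are incubated with test compound. Inhibition of growth is calculated against vehicle-treated controls.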

Test [3] can be described thus: NCI Yeast Anticancer Drug Screen. Data for the sgs1 mgt1 strain (AID 161).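 Note: 0% = growth of cultures given vehicle only.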 The following applies: S. cerevisiae sgs1 mgt1 strain, active compounds read high. A digest of the protocol:
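Test agents were incubated with a DNA-repair-mutant yeast strain. Growth was then read and compared against vehicle-treated controls.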

Test [4] in a line: NCI Yeast Anticancer Drug Screen. Data for the cln2 rad14 strain (AID 165).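 Note: 0% = growth equal to vehicle treated cultures.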 The following applies: S. cerevisiae cln2 rad14 strain, active compounds read high. The essentials:
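The screen exposed genetically defined yeast (cln2 rad14) to test compounds and scored growth inhibition relative to vehicle-treated controls.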

Test [5] is described as follows: NCI Yeast Anticancer Drug Screen. Data for the bub3 strain (AID 167). The following applies: S. cerevisiae bub3 mutant strain, active compounds read high. The essentials:
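Growth of a checkpoint-deficient yeast mutant is measured after compound exposure. Values represent inhibition relative to vehicle.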

A short description of test [6]: NCI Yeast Anticancer Drug Screen. Data for the mlh1 rad18 strain (AID 175). To be noted: S. cerevisiae mlh1 rad18 strain growth inhibition, active compounds read high. A digest of the protocol:
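Compound-treated yeast growth, normalised to vehicle controls. Strain bears defined DNA repair mutations.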

Where [7] appears, read: at 5.0 µM (retest, dose inferred, filed as 0.5).
Setting [8] is: at 50.0 µM (retest, dose inferred, filed as 5.0).

Compounds without any hit were thinned out: in the full panel of roughly 79,000, 15% have a hit. Values without a mark were called inactive. The source made the active and inactive calls. Cut-off read from the data, not from the text of the source: active = growth inhibition above about 70%; inactive = the rest.

With `CC1=C(/C=C/C(C)=C/C(=O)O)C(C)(C)CCC1`, the growth inhibition in test [1] (setting [7]) is 2%; in test [1] (setting [8]) it was 67%; in test [2] (setting [7]) it was -2%; in test [2] (setting [8]), 47%; in test [3] (setting [7]), 3%; in test [3] (setting [8]) it was 83% (active). In addition, the growth inhibition in test [4] (setting [7]) is 3%; in test [4] (setting [8]), 43%; in test [5] (setting [7]), 4%; in test [5] (setting [8]), 64%; in test [6] (setting [7]) it was -36%; in test [6] (setting [8]), 64%.

For the compound `C=CCCCCCCCCC(=O)NN`, the growth inhibition in test [1] (setting [7]) was 18%; in test [1] (setting [8]) it was 92% (active); in test [2] (setting [7]), -1%; in test [2] (setting [8]), 79% (active); in test [3] (setting [7]), 15%; in test [3] (setting [8]), 92% (active). Also, the growth inhibition in test [4] (setting [7]) was -8%; in test [4] (setting [8]), 81% (active); in test [5] (setting [7]), 0%; in test [5] (setting [8]) it was 85% (active); in test [6] (setting [7]) it was -25%; in test [6] (setting [8]) it was 91% (active).

On to `CC(=O)Nc1ccc(/C=N/NC(=S)NCC(C)C)cc1`, for which the growth inhibition is 4% in test [1] (setting [7]); 10% in test [1] (setting [8]); 2% in test [2] (setting [7]); 3% in test [2] (setting [8]); -1% in test [3] (setting [7]); 7% in test [3] (setting [8]). Besides, the growth inhibition was 11% in test [4] (setting [7]); -8% in test [4] (setting [8]); 5% in test [5] (setting [7]); 9% in test [5] (setting [8]); -1% in test [6] (setting [7]); -4% in test [6] (setting [8]).

As to `C1CCC(CCCc2nn[nH]n2)CC1`, the growth inhibition in test [1] (setting [7]) is 20%; in test [1] (setting [8]), 53%; in test [2] (setting [7]), -1%; in test [2] (setting [8]) it was 64%; in test [3] (setting [7]) it was -2%; in test [3] (setting [8]), 51%. For the same compound, the growth inhibition in test [4] (setting [7]) is 1%; in test [4] (setting [8]) it was 44%; in test [5] (setting [7]), 1%; in test [5] (setting [8]), 78% (active); in test [6] (setting [7]), 13%; in test [6] (setting [8]), 61%.

Regarding `[O-][n+]1cccc2cccc(O)c21`, the growth inhibition in test [1] (setting [7]) is 2%; in test [1] (setting [8]), 61%; in test [2] (setting [7]) it was -1%; in test [2] (setting [8]) it was 16%; in test [3] (setting [7]), 1%; in test [3] (setting [8]) it was 48%. For the same compound, the growth inhibition was -3% in test [4] (setting [7]); 2% in test [4] (setting [8]); 1% in test [5] (setting [7]); 20% in test [5] (setting [8]); -12% in test [6] (setting [7]); 49% in test [6] (setting [8]).

Take `CCCCCCCCCC(=O)CCCCCCCCC`: the growth inhibition in test [1] (setting [7]) is 48%; in test [1] (setting [8]), 7%; in test [2] (setting [7]), 30%; in test [2] (setting [8]), 8%; in test [3] (setting [7]), 44%; in test [3] (setting [8]), 14%. Besides, the growth inhibition was 22% in test [4] (setting [7]); 11% in test [4] (setting [8]); 92% (active) in test [5] (setting [7]); 38% in test [5] (setting [8]); 32% in test [6] (setting [7]); 35% in test [6] (setting [8]).

On to `C/C(=N\Nc1ccc(Cl)cc1)C(=O)O`, for which the growth inhibition in test [1] (setting [7]) was 17%; in test [1] (setting [8]) it was 97% (active); in test [2] (setting [7]) it was -2%; in test [2] (setting [8]) it was 98% (active); in test [3] (setting [7]) it was 14%; in test [3] (setting [8]) it was 99% (active). Moreover, the growth inhibition is 8% in test [4] (setting [7]); 98% (active) in test [4] (setting [8]); 29% in test [5] (setting [7]); 99% (active) in test [5] (setting [8]); -29% in test [6] (setting [7]); 96% (active) in test [6] (setting [8]).

For `O=c1c2ccccc2ncn1O`, the growth inhibition in test [1] (setting [7]) was -1%; in test [1] (setting [8]), 93% (active); in test [2] (setting [7]), 1%; in test [2] (setting [8]), 54%; in test [3] (setting [7]), 8%; in test [3] (setting [8]), 98% (active). The growth inhibition is 10% in test [4] (setting [7]); 21% in test [4] (setting [8]); 5% in test [5] (setting [7]); 89% (active) in test [5] (setting [8]); -12% in test [6] (setting [7]); 81% (active) in test [6] (setting [8]).

As to `C=CC(=O)OCCOCc1ccccc1`, the growth inhibition in test [1] (setting [7]) is 4%; in test [1] (setting [8]), 29%; in test [2] (setting [7]), -3%; in test [2] (setting [8]), 12%; in test [3] (setting [7]), -1%; in test [3] (setting [8]), 27%. Besides, the growth inhibition is -2% in test [4] (setting [7]); -12% in test [4] (setting [8]); 1% in test [5] (setting [7]); 12% in test [5] (setting [8]); -32% in test [6] (setting [7]); 18% in test [6] (setting [8]).

As for `CCCCNC(=O)C(C)O` (stereo unspecified), the growth inhibition is 5% in test [1] (setting [7]); 23% in test [1] (setting [8]); 0% in test [2] (setting [7]); 3% in test [2] (setting [8]); 0% in test [3] (setting [7]); 4% in test [3] (setting [8]). Further, the growth inhibition was 5% in test [4] (setting [7]); 0% in test [4] (setting [8]); 1% in test [5] (setting [7]); -2% in test [5] (setting [8]); 3% in test [6] (setting [7]); 8% in test [6] (setting [8]).

In the case of `CC(C)(C)c1cc([N+](=O)[O-])c(O)c([N+](=O)[O-])c1`, the growth inhibition was 36% in test [1] (setting [7]); 89% (active) in test [1] (setting [8]); 11% in test [2] (setting [7]); 54% in test [2] (setting [8]); 15% in test [3] (setting [7]); 74% (active) in test [3] (setting [8]). In addition, the growth inhibition in test [4] (setting [7]) is 22%; in test [4] (setting [8]), 46%; in test [5] (setting [7]) it was 18%; in test [5] (setting [8]), 74% (active); in test [6] (setting [7]), 2%; in test [6] (setting [8]) it was 81% (active).

Consider `CC1C2c3ccccc3C(c3ccccc32)C1CO` (stereo unspecified), for which the growth inhibition in test [1] (setting [7]) was 11%; in test [1] (setting [8]), 88% (active); in test [2] (setting [7]) it was 1%; in test [2] (setting [8]), 61%; in test [3] (setting [7]), 6%; in test [3] (setting [8]) it was 77% (active). The growth inhibition in test [4] (setting [7]) is 4%; in test [4] (setting [8]), 71% (active); in test [5] (setting [7]) it was -4%; in test [5] (setting [8]) it was 74% (active); in test [6] (setting [7]), -44%; in test [6] (setting [8]) it was 80% (active).

Take `Cc1ccccc1OCc1cccc(Cl)c1`: the growth inhibition was 8% in test [1] (setting [7]); 23% in test [1] (setting [8]); -1% in test [2] (setting [7]); 4% in test [2] (setting [8]); 4% in test [3] (setting [7]); 43% in test [3] (setting [8]). Also, the growth inhibition in test [4] (setting [7]) was 9%; in test [4] (setting [8]), -10%; in test [5] (setting [7]), 4%; in test [5] (setting [8]), 17%; in test [6] (setting [7]), -5%; in test [6] (setting [8]) it was 6%.
